Source: PubChem BioAssay (NCATS)
Records with an inconclusive call do not appear. A number with no mark means an inactive call. Calls come from the whole dose curve; as a rule, active = well fitted cell-killing curve with a large enough effect; inconclusive = small, poorly fitted or top-dose-only effect, or effect the other way; inactive = flat fitted curve, though single readings scatter.

tested on: Tov112D; test: Primary qHTS to identify gynecologic anti-cancer compounds using libraries of approved drugs and bioactive compounds (AID 1345084); conditions: Gynecologic cancer cell panel viability, ATPlite luminescence, 48 h; series mostly up to 57.5 µM; activity change, negative = cytotoxicity: at the top concentration; note: nearly all actives have a fitted effect of over 55% in size
In short: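 Five-point cytotoxicity, 48 h drug exposure at 37 C, 5% CO2, on cells seeded 16 h beforehand. ATP content read by ATPlite luminescence.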
% is set by controls: 0 for no effect and ±100 for the full control effect.

| SMILES | activity change, negative = cytotoxicity |
| --- | --- |
| CC1(C)CC[C@]2(C(=O)O)CC[C@]3(C)C(=CCC4[C@@]5(C)CC[C@H](O)C(C)(C)C5CC[C@]43C)C2C1 (some centres undefined) | 2.59% [at 25.3 µM] |
| COc1cc(C(CO)C(OC2OC(CO)C(O)C(O)C2O)c2ccc(O)c(OC)c2)ccc1O (centres undefined) | 6.93% [at 25.3 µM] |
| COc1ccc2c(c1)C=C1Cn3c-2c(C2CCCCC2)c2ccc(cc23)C(=O)NS(=O)(=O)N(C)CCOCCN(C)C1=O | -23.5% |
| CC(=O)O[C@@H]1CC2C(C)(C)C(=O)C=C[C@]2(C)C2CC[C@]3(C)C(=CC(=O)[C@@H]3c3ccoc3)[C@@]21C (some centres undefined) | -18.1% [at 25.3 µM] |
| NC1(c2ccc(NC(=O)c3ccnc(-c4cc(C(=O)O)ccn4)c3)cc2)CC1 | 4.19% |
| CC1=C2CC3C(CCC3(C)O)C(C)(O)CC2OC1=O (centres undefined) | -1.07% |
| C[C@@H]1CC[C@]2(C(=O)O)CC[C@]3(C)C(=CCC4[C@@]5(C)C[C@@H](O)[C@@H](O)C(C)(C)C5CC[C@]43C)C2[C@]1(C)O (some centres undefined) | 1.78% [at 25.3 µM] |
| NC(=O)[C@@H]1CC[C@H](c2ccc(OCc3ccccc3F)cc2)N1 | -0.0136% |
| Cc1nnc(-c2ccc3occ(-c4ccc(S(C)=O)cc4)c3c2)o1 (centres undefined) | 28.9% |
